Source: PubChem BioAssay
This is a sample that favours compounds with a hit; in the whole collection about 27% have one here.
PTK2B oligo ant – antagonists of Pyk2 self-association, primary screen, Q293 cells, FERM NanoBiT luminescence, HTS | active compounds read low | z-score (the deposit names both 25 µM and 10 µM) | 99,000 compounds, 0.83% hits | AID 1347419, 2020;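 active = Z-score of -3 or lower, scaled per plate to the spread of control and sample wells; inactive = z-score above -3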;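 note: negative z-score means lost luminescence so less FERM oligomerization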
CYP2C9 act – human CYP2C9 activators, primary screen, biochemical, luminescence; Cytochrome P450 2C9 (Homo sapiens), P11712; recombinant CYP2C9, luciferin-H conversion; active compounds read high; factor 1 = untreated enzyme, 0 = blocked; activation factor at 5 µM; 96,000 compounds, 1.4% hits; AID 1024, 2008;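 active = activation factor of 2 or more for CYP2C9 at a 5 µM dose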;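 note: 0 = sulfaphenazole-blocked wells and 1 = vehicle-only wells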
Target sequence (P11712 whole entry, looked up): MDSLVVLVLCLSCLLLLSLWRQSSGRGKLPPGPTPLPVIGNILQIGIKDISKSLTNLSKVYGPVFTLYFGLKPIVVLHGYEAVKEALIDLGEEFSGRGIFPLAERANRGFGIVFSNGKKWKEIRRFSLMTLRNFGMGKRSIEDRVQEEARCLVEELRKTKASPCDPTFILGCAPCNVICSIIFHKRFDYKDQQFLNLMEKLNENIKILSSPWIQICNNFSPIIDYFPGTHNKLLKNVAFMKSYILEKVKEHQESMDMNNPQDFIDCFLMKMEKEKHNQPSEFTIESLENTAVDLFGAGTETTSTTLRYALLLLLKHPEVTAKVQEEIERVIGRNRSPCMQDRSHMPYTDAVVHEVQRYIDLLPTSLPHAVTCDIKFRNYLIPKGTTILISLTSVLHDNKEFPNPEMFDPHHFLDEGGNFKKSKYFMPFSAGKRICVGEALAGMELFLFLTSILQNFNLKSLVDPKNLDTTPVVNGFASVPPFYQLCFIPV
CYP2C19 act – human CYP2C19 activators, primary screen, biochemical, luminescence | activation factor at 5 µM | recombinant CYP2C19, luciferin-H EGE luminescence; active compounds read high; 0 = fully inhibited enzyme, 1 = untreated enzyme | 96,000 tested, under 10 active;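 active = activation factor of at least 2 at 5 µM in the primary screen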;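 note: 0 = wells with 2.5 mM tranylcypromine and 1 = vehicle-only wells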
CYP2C9 inh – blockers of cytochrome P450 2C9 activity – biochemical, luminescence, ADME assay, primary screen; CYP2C9 Supersomes, luciferin-H conversion; inhibition, % at 5 µM; 96,000 compounds, 20% hits; AID 777, 2007;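 active = blocking of liver enzyme CYP2C9 beyond about 50% at 5 µM, limit read from the data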
Cav3 T inh – Cav3.2 calcium influx blockers – cell-based, Fluo-4 calcium fluorescence, FDSS, MLSMR library, primary screen; Voltage-dependent T-type calcium channel subunit alpha-1H (Homo sapiens), O95180; 100,000 compounds, 4% hits; B-score at 10 µM; Cav3.2-expressing cells; active compounds read low;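 active = single-dose well whose peak fluorescence ratio is a statistical outlier from its plate by either plate-standardised score or position-corrected B-score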
CYP2C19 inhib – blockers of cytochrome P450 2C19 activity – biochemical, luminescence, ADME assay, primary screen; CYP2C19 Supersomes, luciferin-H EGE luminescence, 30 min; 96,000 compounds, 21% hits; AID 778, 2007; inhibition, % at 5 µM;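 active = CYP2C19 inhibition above a set limit at 5 µM in the primary screen, cut at about 50% in these data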;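 note: plate controls were negative control wells for no effect and 2.5 mM tranylcypromine positive control for full effect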
Starred values were filed as active, the others as inactive.

Screening Cc1cccc(N=C2NC(=O)/C(=C3/C(=O)N(C)c4ccccc43)S2)c1C returned PTK2B oligo ant -2.83, CYP2C9 act 0.1, CYP2C19 act 0.5, CYP2C9 inh 92.9*, Cav3 T inh -0.979 and CYP2C19 inhib 50.5*.
`c1ccc(-c2oc3ncnc(NCCCN4CCOCC4)c3c2-c2ccccc2)cc1` gave PTK2B oligo ant -1.5, CYP2C9 act 0.1, CYP2C19 act 0.1, CYP2C9 inh 93.7*, Cav3 T inh 0.0441 and CYP2C19 inhib 90.1*.
`O=C(CN1CCC(n2nnc3cc(F)ccc32)CC1)NCCc1ccccc1` gave PTK2B oligo ant 0.45 and Cav3 T inh 1.16.
COCC(C)n1c(C)cc(C(=O)CN2C(=O)NC(Cc3c[nH]c4ccccc34)C2=O)c1C (stereo unspecified) was read as PTK2B oligo ant -0.53, CYP2C9 act 0.5, CYP2C19 act 0.6, CYP2C9 inh 46.1, Cav3 T inh -0.763 and CYP2C19 inhib 40.7.
For O=C(O)c1c(-c2ccccc2)c2oc3ccccc3c2[nH]c1=O the results were PTK2B oligo ant 1.03, CYP2C9 act 1, CYP2C19 act 1.1, CYP2C9 inh -3.9, Cav3 T inh 0.532 and CYP2C19 inhib -13.2.
O=S(=O)(c1ccc(F)c(F)c1)N1CCN(Cc2ccc3c(c2)OCO3)CC1 was read as PTK2B oligo ant -1.1, CYP2C9 act 0.6, CYP2C19 act 0.8, CYP2C9 inh 43.2, Cav3 T inh -1.69 and CYP2C19 inhib 18.7.
Screening CC(=O)Nc1cc(C(F)(F)F)ccc1N1CCOCC1 returned PTK2B oligo ant 0.38, CYP2C9 act 1.1, CYP2C19 act 1, CYP2C9 inh -5.6, Cav3 T inh 0.756 and CYP2C19 inhib -1.1.
Screening CCN(CC)CCNC(=O)c1ccccc1N returned PTK2B oligo ant -2.48, CYP2C9 act 0.4, CYP2C19 act 0.3, CYP2C9 inh 56.2*, Cav3 T inh 1.19 and CYP2C19 inhib 66.6*.
For O=S1(=O)c2cccc3cccc(c23)N1Cc1nnc(-c2ccccc2Br)o1 the results were PTK2B oligo ant -1.2, CYP2C9 act 1.5, CYP2C19 act 0.1, CYP2C9 inh -47.2, Cav3 T inh -1.6 and CYP2C19 inhib 92.9*.
For Cc1cc(OCC[N+]2(C)CCCCC2)nc2ccccc12 the results were PTK2B oligo ant 1.01, CYP2C9 act 1, CYP2C19 act 1, CYP2C9 inh 1.2, Cav3 T inh 0.55 and CYP2C19 inhib 4.5.
For CCOC(=O)c1ccc(NC(=O)c2c(N)n(C)c(=O)n(C)c2=O)cc1 the results were Cav3 T inh 0.25.
CCOC(=O)C(C)Oc1nc(Oc2ccccc2)nc(N(C)C)n1 (stereo unspecified) was read as PTK2B oligo ant 0.57, CYP2C9 act 0.7, CYP2C19 act 0.4, CYP2C9 inh 29.6, Cav3 T inh -2.75 and CYP2C19 inhib 57.1*.
Screening S=C(c1ccc2c(c1)OCO2)N1CCCC1 returned PTK2B oligo ant -0.08, CYP2C9 act 1, CYP2C19 act 0.6, CYP2C9 inh 2.3, Cav3 T inh 0.908 and CYP2C19 inhib 41.0.
For Cc1oc2ccc(OCc3ccccc3F)cc2c1C(=O)O the results were PTK2B oligo ant 0.12, CYP2C9 act 0.6, CYP2C19 act 1, CYP2C9 inh 39.6, Cav3 T inh 0.178 and CYP2C19 inhib 2.8.
COc1ccc(N2CSC3=C(C#N)C(c4ccc(OC)c(OC)c4)CC(=O)N3C2)c(OC)c1 (stereo unspecified) was read as CYP2C9 act 0.9, CYP2C19 act 1, CYP2C9 inh 13.7, Cav3 T inh 0.917 and CYP2C19 inhib -1.6.
For Cc1cc(O)c(/C=N/Nc2cccc(Cl)c2)c(=O)o1 the results were PTK2B oligo ant -0.13, CYP2C9 act 0.3, CYP2C19 act 0.4, CYP2C9 inh 70.9*, Cav3 T inh -0.13 and CYP2C19 inhib 58.4*.
`COC(=O)c1ccc(C(=O)OC)c(NC(=O)COC(=O)C2CCC(C(C)(C)C)CC2)c1` (stereo unspecified) gave PTK2B oligo ant -0.18, CYP2C9 act 0.7, CYP2C19 act 0.9, CYP2C9 inh 28.6, Cav3 T inh -4.77* and CYP2C19 inhib 9.0.
Screening Cc1ccccc1-c1nnc(SCC(=O)Nc2ccc3c(c2)OCCO3)n1N returned PTK2B oligo ant 0.39, CYP2C9 act 0.3, CYP2C19 act 0.6, CYP2C9 inh 73.0*, Cav3 T inh 0.731 and CYP2C19 inhib 39.6.
Screening Cc1ccc(COn2c(-c3ccc(Cl)cc3)nc3ccc([N+](=O)[O-])cc32)cc1 returned PTK2B oligo ant -2.54, CYP2C9 act 0.7, CYP2C19 act 0.8, CYP2C9 inh 25.8, Cav3 T inh -1.93 and CYP2C19 inhib 18.8.
`COc1ccc(C2CC(C(F)(F)F)n3nc(CO)c(Cl)c3N2)cc1OC` (stereo unspecified) gave PTK2B oligo ant 2.02, CYP2C9 act 0, CYP2C19 act 0.2, CYP2C9 inh 98.3*, Cav3 T inh -0.411 and CYP2C19 inhib 77.3*.
`COc1ccccc1CNC(=O)c1nn(-c2ccc(C)cc2)c(=O)c2c1c1ccccc1n2C` gave PTK2B oligo ant -0.62, CYP2C9 act 0.3, CYP2C19 act 0.8, CYP2C9 inh 65.0*, Cav3 T inh -1.2 and CYP2C19 inhib 20.7.
`O=C(CN1CCC(Cc2ccccc2)CC1)NC(=O)NCc1ccco1` gave PTK2B oligo ant -0.5, CYP2C9 act 1, CYP2C19 act 0.4, CYP2C9 inh 0.1, Cav3 T inh -2.59 and CYP2C19 inhib 57.8*.
For CCn1c2ccccc2c2nnc(SCC(=O)N3CC(C)OC(C)C3)nc21 (stereo unspecified) the results were PTK2B oligo ant -0.63, CYP2C9 act 1.3, CYP2C19 act 0.8, CYP2C9 inh -32.9, Cav3 T inh 0.46 and CYP2C19 inhib 21.6.
For Cc1ccc(C)c(OCCOCCN2CC(C)OC(C)C2)c1C (stereo unspecified) the results were PTK2B oligo ant -0.51, CYP2C9 act 1, CYP2C19 act 0.7, CYP2C9 inh 0.1, Cav3 T inh -0.633 and CYP2C19 inhib 34.0.
Screening COc1ccc(C)cc1NC(=O)C1CC(=O)OC12CCCCC2 (stereo unspecified) returned PTK2B oligo ant -0.33, CYP2C9 act 1, CYP2C19 act 0.2, CYP2C9 inh 2.8, Cav3 T inh 0.502 and CYP2C19 inhib 78.3*.
`Cc1cc(C)nc(NC2=NC3CCCCC3N2)n1` (stereo unspecified) gave PTK2B oligo ant 0.13, CYP2C9 act 1, CYP2C19 act 1, CYP2C9 inh 1.3, Cav3 T inh 0.244 and CYP2C19 inhib -1.3.
